Mtb BioA inh: BioA (M. tuberculosis) enzyme inhibition | purified M. tuberculosis BioA enzyme, plate reader | AID 602481 | hit rate 0.096% among 360,000 | inhibition, % at 9.99 µM; in the data active = inhibition above about 40%; inconclusive = no clear call, values can overlap the other calls
FadD28 binding: inhibitors of Mycobacterium tuberculosis FadD28 bisubstrate binding; FadD28 bisubstrate probe binding, fluorescence polarization; inhibition, % at 12.5 µM; hit rate 0.22% among 360,000; AID 588549; in the data active = inhibition above about 8.5%, passing the limit was not always enough; inconclusive = no clear call, values can overlap the other calls
TcdB GH inh: TcdB glycohydrolase inhibition. inhibition, % at 9.99 µM. AID 652162. hit rate 0.24% among 350,000. P18177. TcdB glycohydrolase enzymatic assay, plate reader; in the data active = inhibition above about 10%
Y pestis TopoI: blocks Yersinia pestis topoisomerase I activity; hit rate 0.064% among 360,000; activity, % at 10 µM; Y. pestis Topo-I cleavage product accumulation, plate reader; in the data active = activity above about 50%, passing the limit was not always enough; inconclusive = no clear call, values can overlap the other calls
* hit, by the source's call; i = inactive; ? = inconclusive; / = not tested or not shown; ! = not active in a repeat. Rows were chosen to be rich in hits. Some 0.47% of all compounds tested hit in one or more screens of this group.

SMILES	Mtb BioA inh	FadD28 binding	TcdB GH inh	Y pestis TopoI
COc1cc2c(cc1N)-c1ccc(N)cc1C2=O	-1	-3	20*	-32
O=C1/C(=C\c2cc([N+](=O)[O-])ccc2O)SC(=S)N1Cc1ccc(Cl)cc1	-11	8.6*	6	-27
Cc1ccc(N(Cc2ccccc2)C(=O)c2cccc(S(=O)(=O)N3CCOCC3)c2)cc1	/	-6	-1	-4
COCC(=O)Nc1ccc2c(c1)C(=O)N(C)[C@@H]1CC[C@@H](CC(=O)NCc3ccccc3Cl)O[C@H]1CO2	0	/	/	/
CCCC#Cc1ccc(CC[C@H]2O[C@H]3CC[C@H](CO)O[C@H]3C[C@H]2NC(=O)CN2CCOCC2)cc1	/	/	1	/
COc1ccc(OC2C(=O)N(Cc3ccc(F)cc3)C2c2cc(OC)c(OC)c(OC)c2)cc1 (configuration not stated)	/	-3	/	-3
COCCN1C(=O)Cc2c1nc(N)c1c(N)nc(N3CCN(c4ccc(F)cc4)CC3)c(C#N)c21	/	0	0	-2
CCCC#Cc1cnc2c(c1)C(=O)N([C@@H](C)CO)C[C@@H](C)[C@@H](CN(C)C(=O)C1CCOCC1)O2	-2	/	-2	/
Cc1cc(NS(=O)(=O)c2ccc(Nc3nc(-c4ccc(C)c(C)c4)cs3)cc2)no1	/	1	/	-10
O=C(CC(c1ccccc1)c1cc(Cl)ccc1O)N1CCCC1 (configuration not stated)	0	-7	1	17
CN1OC[C@@H]2CN[C@H](c3cccc(-c4ccc(C#N)cc4)c3)C[C@@H]21	1	-1	1	-10
CCOC(=O)c1cc2c(C(F)(F)F)cc(-c3cccnc3)nc2o1	0	-1	/	8
Nc1ccc(C(=O)Nc2ccc3c(O)cc(S(=O)(=O)O)cc3c2)cc1	5	15*	1	-8
Cc1ccc(C(=O)NCCn2cc(SCC(=O)Nc3cc(C)on3)c3ccccc32)cc1	-1	0	15*	5
CC1(C(=O)O)Oc2cccnc2NC1=O (configuration not stated)	/	-4	1	7
O=C(CSc1nc2ccccc2c(=O)[nH]1)c1ccc(O)c(O)c1	1	-3	0	-8
S=c1nc[nH]c2c1sc1nc(-c3ccccc3)c3c(c12)CCCC3	/	15*	1	-3
O=C(C[C@@H]1CC[C@H](NS(=O)(=O)c2ccccc2)[C@H](CO)O1)NCc1ccncn1	-3	/	-1	/
CCC(CC)NC(=O)c1cccc([N+](=O)[O-])c1C	/	-2	1	1
Cc1sc(-n2c(C)cc(/C=C3\SC(=S)NC3=O)c2C)c(C#N)c1C	-1	17*	-1	8
COc1ccccc1NC(=O)Cn1cnc2c(oc3nc4c(cc32)CCCC4)c1=O	0	25*	0	24
Cc1ccc(-c2csc(NC(=O)CSC3=NCCS3)n2)cc1	-2	-1	/	-4
Cc1cc(/C=C2\SC(=S)NC2=O)c(C)n1-c1cccc(O)c1	/	17*	1	-6
O=S(=O)(Nc1nc(-c2sccc2Cl)cs1)c1cc(Cl)ccc1Cl	15	24*	/	5
CN(C)P(=O)(Nc1cccc2ccccc12)Nc1cccc2ccccc12	-2	-2	1	6
SMILES	Mtb BioA inh	FadD28 binding	TcdB GH inh	Y pestis TopoI
Cc1noc(C)c1NC(=O)Nc1ccc2c(c1)CC(=O)N([C@H](C)CO)C[C@@H](C)[C@@H](CN(C)Cc1ccc(Oc3ccccc3)cc1)O2	0	/	/	/
CCc1cccc2c(C(=O)CN3C(=O)NC(C)(c4cccc5ccccc45)C3=O)c[nH]c12 (configuration not stated)	/	19*	1	-5
CN(C(=O)c1cccc(COc2ccc(Cl)cc2Cl)c1)c1ccccc1	0	-2	/	51*
Cc1ccc(CN2C(=O)CN=C(c3ccccc3)c3ccccc32)cc1	5	-5	12*	13
O=c1[nH]nc(Cc2ccccc2)c2ccccc12	0	-3	/	9
C[C@@H]1Cc2c(O)c(O)cc(O)c2C(=O)O1	0	-1	/	3
COc1ccc(C(C)=O)cc1Cn1c(C)c(C(=O)NCc2ccc(C(F)(F)F)cc2)sc1=O	0	-10	1	-7
O=C(O)c1ccc(N/N=C/c2ccc(-c3ccccc3)cc2)cc1	/	19*	1	8
CCc1cccc2c(C(=O)COC(=O)/C=C/c3ccc(O)c(OC)c3)c[nH]c12	-4	35*	/	-13
Cc1nc(N)sc1-c1csc(Nc2cccc(C(=O)O)c2)n1	8	23*	7	-15
O=C(CN1C(=O)NC2(CCOc3ccccc32)C1=O)c1ccc(Br)cc1 (configuration not stated)	0	21*	0	11
CCN(C[C@H]1N[C@@](CC)(C(=O)OC)[C@H]2C(=O)N(C)C(=O)[C@@H]12)C(=O)Nc1ccc(OC)cc1	1	-1	0	-4
CCc1cccc2c(C(=O)COC(=O)c3cccc(S(=O)(=O)N(C)C4CCCCC4)c3)c[nH]c12	/	22*	-1	4
COc1ccc2nccc(/C=C/c3ccnc4ccc(OC)cc34)c2c1	2	-3	13*	21
Cc1ccc(-n2cccc2/C=C2/NC(=O)N(CC(=O)Nc3cccc(C)c3)C2=O)cc1	/	?	1	-4
OCCn1c(C(F)(F)F)nc2ccccc21	-8	0	/	-7
NS(=O)(=O)c1ccc(-c2ccc(C=O)o2)cc1	/	1	0	2
CC1(C)CCC[C@@]2(C)CC=C(C(=O)O)[C@@H]3C[C@]312	-2	9.1*	0	-3
Nc1ccc(Nc2nc(-c3cc4ccccc4oc3=O)cs2)cc1	0	-3	1	-37
Cc1cc(C(=O)COC(=O)Cc2n[nH]c(=O)c3ccccc23)c(C)n1-c1cccc(C(F)(F)F)c1	1	-5	/	67*
Cc1cccc(-c2nnc3n2N=C(c2ccccc2)CS3)c1	0	-4	/	25
COCCCn1c(SCc2ccc(OC)cc2)nc2cc(OC)c(OC)cc2c1=N	1	21*	/	8
CC(Sc1nnc(CNc2cccc3ccccc23)n1-c1ccccc1)C(=O)N/N=C/c1ccco1 (configuration not stated)	-2	25*	/	3
Cn1cc(Cl)c(-c2n[nH]c(=S)n2-c2ccc(F)cc2)n1	/	-4	1	12
O=C1NC(=S)S/C1=C\C=C\c1ccc([N+](=O)[O-])o1	2	14*	0	-22
SMILES	Mtb BioA inh	FadD28 binding	TcdB GH inh	Y pestis TopoI
COc1ccc(C2=NS(=O)(=O)N(C)C(C(=O)NCc3ccc4c(c3)OCO4)=C2)cc1	0	-6	100*	6
O=C(C1CCC1)N1CC[C@@H]2[C@@H](CO)Nc3ccc(Br)cc3[C@@H]21	/	/	0	/
O=C(NC(=S)Nc1ccc(N2CCOCC2)cc1)c1cccc(Cl)c1	/	1	2	18
Cc1ccccc1Cn1cc(CCC(=O)N2CCOCC2)c2ccccc21	/	-1	0	54*
O=C1CCCC2=C1Sc1ccccc1N2	6	0	10*	3
COc1ccc(-c2cn3cc(C)ccc3n2)cc1F	2	1	20*	10
CC(=O)N1CC[C@H]2[C@@H]1c1cc(-c3cccc(F)c3)ccc1N(C)[C@H]2CO	25	/	1	/
CCN1CCN(Cc2ccc(NC(=O)c3cc(NC(=O)C(=O)c4c[nH]c5ccccc45)cc(OC)c3)cc2C(F)(F)F)CC1	-1	66*!	0	-20
